USP8 block: inhibitors of human USP8 deubiquitinase; 47,000 tested, 4.2% active; inhibition, % at 20 µM; P40818; AID 1645853; purified USP8, Ub-rhodamine cleavage fluorescence, 30 min
USP17 block: inhibitors of human USP17 deubiquitinase. inhibition, % at 50 µM. A8MUK1. purified USP17, Ub-rhodamine cleavage fluorescence, 3 h. 47,000 tested, 6.5% active
USP10 block: human USP10 deubiquitinase inhibition; purified USP10, Ub-rhodamine fluorescence, 60 min; inhibition, % at 20 µM; 47,000 tested, 1.1% active; AID 1645856
Target sequence (Q14694 whole entry, looked up): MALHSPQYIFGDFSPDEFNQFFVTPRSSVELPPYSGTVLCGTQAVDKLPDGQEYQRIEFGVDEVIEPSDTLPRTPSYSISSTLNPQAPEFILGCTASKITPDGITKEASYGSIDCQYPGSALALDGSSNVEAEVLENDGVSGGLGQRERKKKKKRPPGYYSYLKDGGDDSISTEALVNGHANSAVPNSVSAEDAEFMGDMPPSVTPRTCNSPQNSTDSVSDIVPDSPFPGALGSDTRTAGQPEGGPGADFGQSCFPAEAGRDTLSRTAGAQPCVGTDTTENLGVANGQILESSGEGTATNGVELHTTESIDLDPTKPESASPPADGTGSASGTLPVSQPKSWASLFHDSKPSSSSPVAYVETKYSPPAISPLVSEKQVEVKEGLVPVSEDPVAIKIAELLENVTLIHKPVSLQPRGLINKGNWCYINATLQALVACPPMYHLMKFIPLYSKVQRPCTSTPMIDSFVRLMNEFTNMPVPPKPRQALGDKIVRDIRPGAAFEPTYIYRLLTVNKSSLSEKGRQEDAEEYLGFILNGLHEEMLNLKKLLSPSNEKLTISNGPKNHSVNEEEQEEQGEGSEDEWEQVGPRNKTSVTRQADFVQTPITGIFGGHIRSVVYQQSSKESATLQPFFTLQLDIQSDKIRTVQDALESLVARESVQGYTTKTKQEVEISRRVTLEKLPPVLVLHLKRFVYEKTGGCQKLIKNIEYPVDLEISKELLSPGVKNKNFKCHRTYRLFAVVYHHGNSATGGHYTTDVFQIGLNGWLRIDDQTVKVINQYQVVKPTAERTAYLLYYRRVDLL
USP28 block: inhibitors of human USP28 deubiquitinase. AID 1645857. inhibition, % at 25 µM. purified USP28, Ub-rhodamine cleavage fluorescence, 30 min. 47,000 tested, 3% active. Q96RU2
USP30 inh: inhibitors of human USP30 deubiquitinase. Q70CQ3. purified USP30, Ub-rhodamine cleavage fluorescence. inhibition, % at 25 µM. 47,000 tested, 5.3% active. AID 1645860
* hit, by the source's call; i = inactive; x = no result given. Compounds with a hit are over-represented: about 14% of the library has one in this group of screens. Cut-off read from the data, not from the text of the source: active = inhibition above about 30%; inactive = the rest.

SMILES	USP8 block	USP17 block	USP10 block	USP28 block	USP30 inh
Cc1c(Cl)cccc1NC(=O)Cn1c(=O)c2ccccc2n2nncc12	-6.3	50.4*	-3.3	-30.7	-109.4
O=c1[nH]c(C2CCN(S(=O)(=O)c3ccc(S(=O)(=O)NC4CCCCC4)cc3)CC2)nc2c1nnn2Cc1ccc(F)cc1	36.1*	46.6*	36.0*	43.7*	39.7*
COc1ccc(C2c3c(-c4ccccc4O)n[nH]c3C(=O)N2CCc2ccc(OC)c(OC)c2)cc1 (configuration not stated)	61.0*	27.5	13.9	-3.3	5.0
CC(=O)c1nn(-c2cc(C)cc(C)c2)c(=O)[nH]c1=O	15.8	11.6	3.6	14.5	6.3
O=C(c1cccs1)N1CCCN(Cc2noc(-c3ccccc3)n2)CC1	-6.2	2.2	-1.9	-2.5	-4.4
CC(C)(C)n1ncc2c(=O)n(Cc3cccc([N+](=O)[O-])c3)cnc21	1.0	-22.1	2.1	78.9*	11.2
Cc1ccc(N2CCN(CCc3nc4cc(NC(=O)Nc5ccccc5)ccc4n3C)CC2)cc1	-3.1	42.9*	-0.6	-1.1	7.9
O=C(CCCc1ccccc1)Nc1nnc(C2CC(=O)N(c3ccccc3)C2)s1 (configuration not stated)	-1.1	41.1*	8.3	x	x
Cc1cc(NC(=O)c2nnn(-c3ccccc3Cl)c2C)no1	5.7	2.2	-0.8	85.8*	14.0
CC(Sc1nnc(-c2ccccc2F)n1Cc1ccccc1)C(=O)N1CCc2ccccc21 (configuration not stated)	16.7	24.1	5.8	17.7	41.9*
O=C(c1cccn1Cc1noc(-c2ccccc2)n1)N1CCOCC1	0.0	-1.0	-6.4	-10.5	-101.5
c1ccc2[nH]c(CN3CCCN(Cc4cncnc4)CC3)nc2c1	-19.0	-13.6	-3.7	-13.1	-64.9
CN(C(=O)c1cccnc1-c1nc2ccccc2s1)c1ccccc1	-21.1	-0.4	1.5	5.2	18.7
COc1cc(C(=O)OCc2csc(-c3ccccc3)n2)ccc1OCC(=O)Nc1ccc(F)cc1	6.2	48.9*	-5.7	-2.4	-65.9
CC1CCN(c2cc(-c3nccn3CC(=O)NC3CCCC3)ccn2)CC1	2.3	-13.7	-2.4	-3.3	-11.6
CC1=CSC2=NC(=O)/C(=C/c3cc(C)n(-c4cccc(Cl)c4)c3C)C(=N)N12	-24.8	-175.7	-3.7	x	x
Cc1ccc(-c2nc3c(c(=O)c4ccccc4n3C)c(=O)n2C2CCCCC2)cc1	18.2	-25.7	5.7	-31.4	-145.4
COc1ccc(NS(=O)(=O)c2ccc(Cl)c(NC(=O)CC(=O)c3ccc([N+](=O)[O-])cc3)c2)cc1	37.1*	29.7	23.6	20.9	15.4
Cc1sc2ncnc(OCc3ccc([N+](=O)[O-])cc3)c2c1C	-136.0	-3.8	-3.6	46.1*	-98.8
COc1ccc(Br)cc1CN1CCCC(C(=O)N2CCC(Cc3ccccc3)CC2)C1 (configuration not stated)	-14.6	-17.7	-3.9	-21.0	-18.7
O=S(=O)(NCc1ccc(F)c(Cl)c1)c1c[nH]c2ncccc12	5.2	-2.6	2.1	0.5	-7.9
O=C1COc2ccc(-c3cc4n(c3)CCc3cc5c(cc3-4)OCO5)cc2N1	42.5*	18.0	-4.4	8.2	-46.9
O=C1CCC[C@]2(CN(C(=O)C3CC3)C[C@H]2c2ccccc2F)N1	11.1	-0.4	-0.5	-3.3	10.1
Cc1ccc2cc(CN(Cc3cccnc3)S(=O)(=O)c3ccccc3)c(=O)[nH]c2c1	-21.6	-16.4	-6.5	-8.1	-25.5
O=C(NCc1ccccc1Cl)C1CCCN(c2nc3ccsc3c(=O)s2)C1 (configuration not stated)	-0.3	54.6*	19.6	0.1	-36.4
SMILES	USP8 block	USP17 block	USP10 block	USP28 block	USP30 inh
O=C(Cn1cnc2c(sc3ccccc32)c1=O)Nc1ccc(F)c(F)c1	-14.8	27.0	-6.0	-62.2	-319.2
CCOc1ccccc1CN1CCC[C@@H](Cn2nnc(-c3ccncc3)n2)C1	25.3	11.6	0.3	14.1	31.5*
CC1(C)Oc2ccc(C#N)cc2[C@H](N2CCCC2=O)[C@H]1O	3.2	-13.3	-0.3	-6.3	-18.5
Cc1ccc(S(=O)(=O)NC2CC(=O)N(c3cccc(F)c3)C2)cc1 (configuration not stated)	7.6	9.1	4.6	13.9	18.7
N#Cc1ccccc1NC(=O)C1CN(C(=O)c2ccc3c(c2)OCO3)C1	0.2	-2.1	2.3	-0.5	-0.1
CCN1c2ccc(S(=O)(=O)N3CCOCC3)cc2N(Cc2c(F)cccc2F)C1C (configuration not stated)	-26.4	-3.8	1.1	-11.5	-82.3
O=C(NCc1cccnc1)c1ccc(N2CCC(NCc3cccc(OC(F)(F)F)c3)CC2)cc1	-6.7	-3.6	-5.1	-2.1	-10.4
O=C(C1CCN(S(=O)(=O)c2cc(F)ccc2F)CC1)N1CCc2sccc2C1	73.8*	33.3*	-3.8	6.9	-1.1
c1cc(-c2noc([C@@H]3CCCN3CC3CC3)n2)cc(N2CCCC2)n1	0.0	-1.5	-1.5	-6.2	-21.1
O=C(COc1cc([N+](=O)[O-])cc2cccnc12)NCCC1=CCCCC1	97.6*	85.5*	2.2	14.0	37.0*
COc1ccc(NC(=O)Cn2c(=O)n(-c3ccc(CC(=O)NCc4ccco4)cc3)c(=O)c3ccccc32)cc1Cl	74.5*	11.9	60.6*	-9.2	-0.9
Cc1ccccc1CN1C[C@@H]2c3nc(N4CCCC4)ncc3CS(=O)(=O)[C@@H]2C1	-7.8	-3.6	-9.4	-20.5	-109.6
Cc1cc(O)c2c(c1)C(=O)c1cc(O)cc(O)c1C2=O	-13.9	1.9	-0.4	-86.1	-486.4
CCCOc1ccc(C2C3=C(CC(C)(C)CC3=O)Nc3ccccc3N2C(=O)c2ccccc2)cc1OC (configuration not stated)	8.3	17.9	-1.4	4.9	42.4*
O=C1NCCCC1Cc1ccc(-c2cccc(C(=O)N3CCc4ccccc4C3)c2)cc1 (configuration not stated)	60.6*	55.0*	6.4	20.0	35.2*
CCOc1ccc(CNC(=O)CCn2cnc3ccccc3c2=O)cc1	63.8*	-105.9	-1.3	-5.3	3.4
COc1ccc(NC(=O)c2nnn(-c3ccccc3F)c2C)cc1OC	0.4	-6.6	0.5	73.9*	-2.0
COc1ccccc1CNC(=O)c1ccc(Cn2c(=O)c3ccccc3n(CC(=O)N(C)C3CCCCC3)c2=O)cc1	-18.0	-15.1	-1.1	-15.0	-24.4
O=C(CN1CCC2(CC1)Nc1ccccc1C1=NCCN12)NCc1ccccc1	-84.0	-39.4	-3.0	-31.7	-149.4

Assay outcomes from PubChem BioAssay.
